Structures are written as SMILES. This is part of a sample that, as a whole, favours compounds with a hit. Of some 83,000 tested, about 20% had one in any assay.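 Values shown are percent growth following 48 h exposure of cells in 96-well plates to a single concentration of compound; below 10 was considered active.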 A number with no mark means an inactive call. Calls of active or inactive are those of the source.

Test systems include BT-549 breast; MDA-MB-435 melanoma; MCF7 breast; HCT-116 colon; HCC-2998 colon; KM12 colon; SW-620 colon.
What all share (assay): NCI-60 one-dose screen, 48 h (100 = growth as untreated, 0 = no growth, -100 = all killed)
Common to all, as to conditions: 10 µM unless noted

Take `COc1cc2c(cc1OCCCOc1cc3c(cc1OC)C(=O)N1CC(F)(F)C[C@H]1C=N3)N=C[C@@H]1CC(F)(F)CN1C2=O`: the growth in the assay on BT-549 breast was -38.5% (active); in the assay on MDA-MB-435 melanoma, -11.8% (active); in the assay with MCF7 breast, 13.8%; with HCT-116 colon, 4.77% (active); in the assay on HCC-2998 colon, -7.61% (active); in the assay with KM12 colon, -18.5% (active).

`Cc1cc2ccccc2c[n+]1CC(=O)c1ccc(-c2ccccc2)cc1`: the growth in the assay on BT-549 breast was 53.3%; in the assay with SW-620 colon, 48.5%; with MCF7 breast it was 29.3%; with HCT-116 colon, 28.4%; with HCC-2998 colon it was 61.8%.

For the compound `O=C(Nc1cc(Br)ccn1)c1cc2cc(Nc3nc(-c4ccccc4)nc4ccccc34)ccc2oc1=O`, the growth is 103% with BT-549 breast; 116% in the assay with MDA-MB-435 melanoma; 91.1% in the assay on MCF7 breast; 98.5% in the assay with HCT-116 colon; 92.7% with HCC-2998 colon; 102% with KM12 colon.

With `Cc1ccc(CS/C(=C\c2ccc([N+](=O)[O-])cc2)C(=O)c2ccc(F)cc2)cc1`, the growth is 75.8% with BT-549 breast; 33.5% in the assay with MDA-MB-435 melanoma; -4.97% (active) with MCF7 breast; -53.1% (active) with HCT-116 colon; 83.7% in the assay with HCC-2998 colon; 13.2% in the assay with KM12 colon.

With `CC[C@]12C=CCN3CC[C@@]4(c5cc(NC(=O)CCC(=O)O[C@H]6CC[C@H]7[C@@H]8CC[C@H]9CC(=O)CC[C@]9(C)[C@H]8CC[C@]67C)c(OC)cc5N(C)[C@H]4[C@@](O)(C(=O)OC)[C@@H]1OC(C)=O)[C@@H]32`, the growth with BT-549 breast was 58.6%; in the assay with MDA-MB-435 melanoma, 76.5%; in the assay on MCF7 breast, 48.2%; with HCT-116 colon, 47.5%; in the assay with HCC-2998 colon it was 97.5%; with KM12 colon, 74.2%.

Regarding `N#Cc1c(-c2ccc(F)cc2)nc(N=Nc2c(O)[nH]c3ccccc23)nc1N1CCOCC1`, the growth is 91.4% in the assay with BT-549 breast; 67.7% with MDA-MB-435 melanoma; 64.4% in the assay on MCF7 breast; 47.2% in the assay on HCT-116 colon; 96.2% in the assay on HCC-2998 colon; 75.1% in the assay with KM12 colon.

As for `COc1cc2nc3c(=O)n(-c4ccc(C#N)cc4)cnn3c(=O)c2cc1OC`, the growth is 102% with BT-549 breast; 98.5% in the assay with MDA-MB-435 melanoma; 103% with MCF7 breast; 101% with HCT-116 colon; 97% in the assay with HCC-2998 colon; 91.7% with KM12 colon.

As for `C=C1C(=O)O[C@H]2[C@H]1CC/C(COC(=O)CCCCCCCCC(=O)OC/C1=C/CC[C@@]3(C)O[C@H]3[C@H]3OC(=O)C(=C)[C@@H]3CC1)=C\CC[C@@]1(C)O[C@@H]21`, the growth in the assay with BT-549 breast is 2.59% (active); in the assay with MDA-MB-435 melanoma it was 8.17% (active); in the assay with MCF7 breast, -37% (active); with HCT-116 colon, -62.7% (active); in the assay on HCC-2998 colon it was 44.2%; with KM12 colon, 20.2%.

In the case of `CCCCCCCc1n(Cc2ccc3ccccc3c2)c2ccccc2[n+]1Cc1ccc2ccccc2c1`, the growth was -86.6% (active) with BT-549 breast; -92.3% (active) in the assay with MDA-MB-435 melanoma; -84.6% (active) in the assay with HCT-116 colon; -61.2% (active) in the assay with HCC-2998 colon; -74.9% (active) in the assay on KM12 colon.

As for `O=C1Nc2ccccc2C12C=C(c1ccccc1)Nc1c2c(-c2ccccc2)nn1-c1ccccc1` (centres undefined), the growth is 70.1% in the assay on BT-549 breast; 65.1% in the assay on MDA-MB-435 melanoma; 39% in the assay on MCF7 breast; 48.6% with HCT-116 colon; 72.3% with HCC-2998 colon; 56.1% with KM12 colon.

As for `S=C(Nc1ccc(Cl)cc1)c1ccccn1`, the growth with BT-549 breast was 94.5%; in the assay on MDA-MB-435 melanoma, 106%; in the assay on MCF7 breast it was 81.4%; in the assay with HCT-116 colon it was 89.7%; in the assay on HCC-2998 colon, 110%; in the assay on KM12 colon, 100%.

As for `CC1(C)Cc2c(Br)c(Br)c(Br)c(OCC(O)CN3CCOCC3)c2O1` (centres undefined), the growth in the assay with BT-549 breast was 78%; in the assay with MDA-MB-435 melanoma, 87.5%; in the assay on HCT-116 colon, 77.9%; with HCC-2998 colon it was 95.9%; in the assay with KM12 colon it was 95%.

As for `COc1ccc2nc3c(n2c1)C(=O)C(=O)c1ccccc1-3`, the growth in the assay on BT-549 breast is -72.3% (active); in the assay on MDA-MB-435 melanoma, -91.8% (active); in the assay with MCF7 breast, -53.1% (active); in the assay on HCT-116 colon, -2.17% (active); in the assay on HCC-2998 colon it was -13.5% (active); in the assay on KM12 colon, 23.1%.

Turning to `C=C(C)[C@@H]1CC[C@]2(C(=O)OCCCC[P+](c3ccccc3)(c3ccccc3)c3ccccc3)CC[C@]3(C)[C@H](CC[C@@H]4[C@@]5(C)CC[C@H](OC(=O)C(Cl)Cl)C(C)(C)[C@@H]5CC[C@]43C)[C@@H]12`, the growth in the assay with BT-549 breast was -71.6% (active); in the assay with MDA-MB-435 melanoma, -62.3% (active); with MCF7 breast, 3.36% (active); in the assay with HCT-116 colon, -76.3% (active); with HCC-2998 colon, -62.8% (active).

Regarding `COc1ccc([C@H]2[C@@H](F)C(=O)N2c2cc(OC)c(OC)c(OC)c2)cc1F`, the growth in the assay on BT-549 breast is 15.3%; in the assay with MDA-MB-435 melanoma, 0.354% (active); with MCF7 breast it was 12.8%; with HCT-116 colon it was 5.59% (active); in the assay with HCC-2998 colon it was 32.9%; in the assay on KM12 colon, 10.7%.

Take `C#CCN1C(=O)c2ccccc2N(CC#C)C12CCN(Cc1cn(CC(=O)Nc3ccccc3C(N)=O)nn1)CC2`: the growth is 72.4% in the assay with BT-549 breast; 91.9% with MDA-MB-435 melanoma; 83.8% in the assay with MCF7 breast; 74.4% in the assay with HCT-116 colon; 100% in the assay on HCC-2998 colon; 88.8% in the assay with KM12 colon.

In the case of `Nc1c(C(=O)c2ccccc2)sc2nc(-c3cc4ccccc4o3)cc(-c3ccc(Cl)cc3)c12`, the growth is 97.9% in the assay on BT-549 breast; 108% in the assay on MDA-MB-435 melanoma; 92% with MCF7 breast; 101% in the assay with HCT-116 colon; 108% in the assay with HCC-2998 colon; 93.4% in the assay with KM12 colon.

For the compound `C#C[C@@]1(O)[C@@H](CO)O[C@@H](n2cc(-c3ccco3)c3c(N)ncnc32)[C@@H]1O`, the growth with BT-549 breast is 58.5%; with MDA-MB-435 melanoma, 66.4%; in the assay with MCF7 breast, 13.9%; with HCT-116 colon it was 68%; in the assay on HCC-2998 colon it was 56.4%; in the assay with KM12 colon, 18.2%.

The record behind these values is PubChem BioAssay (NCI).
